Activity calls are given as the source filed them.

Assay [1] relates to PRMT1 (protein arginine N-methyltransferase 1). In words: PRMT1 binders on small-molecule microarrays, primary screen, biochemical, small-molecule microarray, 635 nm fluorescence (AID 1088).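 Note: binding of Prmt1 protein to compounds spotted on small-molecule microarray slides.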 The settings on record: small-molecule microarray binding, higher = more signal.
The nature of assay [2]: yeast growth modulation, basal conditions, primary screen, YJM789 clinical isolate, OD600, 24 h (AID 1089).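 Note: growth of clinical yeast isolate S. cerevisiae YJM 789 seeded 1000 cells per well; test concentration not given here.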 To be noted: S. cerevisiae YJM789 growth, higher = more signal, called active from +8 up or from −8 down.
The nature of assay [3]: fission yeast growth modulation, primary screen, strain 972, OD600, 24 h, no modulator (AID 1090).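 Note: basal condition with compound alone and no growth modifier present; test concentration not given here.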 To be noted: S. pombe 972 growth, higher = more signal, called active from +8 up or from −8 down.
The nature of assay [4]: S. cerevisiae growth modulation with rapamycin, primary screen, strain BY4716, OD600, 96 h (AID 1091). Note: test concentration not given here. The settings on record: higher = more signal, called active from +8 up or from −8 down.
Assay [5] deals with Torsin-1A-interacting protein 2 (Homo sapiens) (UniProt Q8NFQ8). In words: LULL1 binders on small-molecule microarray, primary screen, cell lysate, human LULL1 lysate, 635/667 nm fluorescence (AID 1092).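 Note: probe is lysate of COS7 cells overexpressing human LULL1; score merges per-feature 667 nm fluorescence with signal-to-noise.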 The settings on record: hLULL1 lysate binding, 635 nm fluorescence, higher = more signal.
Assay [6] in a line: E. coli growth modulation, two-sided OD650, primary screen, E. coli filamentation project, strain DRC41, 24 h (AID 1093).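 Note: MC1000 strain lacking acrAB efflux and sulA so SOS filamentation is blocked; test concentration not given here.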 To be noted: OD650, 24 h, higher = more signal, called active from +8 up or from −8 down.
The nature of assay [7]: small-molecule microarray binders of probe aLefty2, primary screen, biochemical, biotinylated probe, 635/667 nm fluorescence (AID 1094).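 Note: score merges spot fluorescence near 667 nm with spot signal-to-noise ratio.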 The settings on record: higher = more signal.
Assay [8] concerns Noggin (protein binding on small-molecule microarray). In words: Noggin binders on small-molecule microarray, primary screen, biochemical, 635/667 nm fluorescence (AID 1095).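 Note: score merges 667 nm feature fluorescence with signal to noise over triplicate slides.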 To be noted: 635 nm fluorescence, higher = more signal.
For assay [9], the target named is Neurogenic locus notch homolog protein 3 (Homo sapiens) (UniProt Q9UM47). In words: NOTCH3 binders on small-molecule microarray, primary screen, biochemical, 635/667 nm fluorescence (AID 1096). The settings on record: NOTCH3 binding, 635 nm fluorescence, higher = more signal.
The nature of assay [10]: small-molecule microarray binders of probe aEGFR, primary screen, biochemical, biotinylated probe, 635/667 nm fluorescence (AID 1097).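 Note: probe is a biotinylated anti-EGFR antibody binding compounds printed on slides; score combines fluorescence near 667 nm and signal to noise of each spot.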 The settings on record: higher = more signal.
The test system of assay [11] is Plasmodium falciparum Sir2 (PF13_0152, Sir2A). In words: pfSir2 binders on small-molecule microarrays, primary screen, biochemical, small-molecule microarray, 635 nm fluorescence (AID 1098).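 Note: score merges spot fluorescence intensity with its signal-to-noise ratio.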 The settings on record: small-molecule microarray binding, fluorescence 635 nm; higher = more signal.
A short description of assay [12]: small-molecule microarray binders of probe aDKK1, primary screen, biochemical, biotinylated probe, 635/667 nm fluorescence (AID 1099).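 Note: score merges 667nm spot fluorescence with signal to noise across triplicate slides; reference of the scale not given here.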 The settings on record: higher = more signal.
Assay [13] can be described thus: small-molecule microarray binders of probe aCHRDL2, primary screen, biochemical, biotinylated probe, 635/667 nm fluorescence (AID 1100). The settings on record: higher = more signal.
The nature of assay [14]: splicing luciferase reporter signal modulators, primary screen, spliceosome inhibition project, cell-based, HEK293, splice +/- reporter (AID 1101).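 Note: HEK293 cells carrying a splicing-competent luciferase reporter gene; test concentration not given here.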 The settings on record: luminescence, 24 h, higher = more signal, called active from +8 up or from −8 down.
In assay [15] the target is Fibroblast growth factor 10 (Homo sapiens) (UniProt O15520). In words: FGF10 binders on small-molecule microarrays, primary screen, biochemical, small-molecule microarray, 635 nm fluorescence (AID 1102). The settings on record: FGF10 binding, fluorescence 635 nm, higher = more signal.
Assay [16] concerns glycogen synthase kinase-3 (GSK3A per assay name; protocol says GSK3B). In words: GSK3 binders on small-molecule microarrays, primary screen, biochemical, small-molecule microarray, 635 nm fluorescence, GSK3A (AID 1103). Note: the record names both GSK3A and GSK3B. To be noted: small-molecule microarray binding, fluorescence 635 nm; higher = more signal.
Assay [17] deals with Epidermal growth factor receptor (Homo sapiens) (UniProt P00533). In words: EGFR binders on small-molecule microarrays, primary screen, biochemical, small-molecule microarray, 635 nm fluorescence (AID 1104).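 Note: score merges 667 nm emission intensity with spot signal to noise over triplicate slides.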 The settings on record: EGFR binding, higher = more signal.
The target of assay [18] is Follistatin-related protein 3 (Homo sapiens) (UniProt O95633). In words: FSTL3 binders on small-molecule microarrays, primary screen, biochemical, small-molecule microarray, 635 nm fluorescence (AID 1105).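 Note: score merges emission near 667 nm and signal to noise per printed spot across three slides.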 The settings on record: FSTL3 binding, higher = more signal.
Assay [19] deals with Dickkopf-related protein 1 (Homo sapiens) (UniProt O94907). In words: DKK1 binders on small-molecule microarrays, primary screen, biochemical, small-molecule microarray, 635 nm fluorescence scan (AID 1106).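 Note: score merges emission near 667 nm with signal to noise over three replicate slides.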 To be noted: DKK1 binding, higher = more signal.
Assay [20] deals with Inhibin beta A chain (activin A). In words: INHBA (activin A) binders on microarrays, primary screen, biochemical, small-molecule microarray, 635 nm fluorescence scan (AID 1107).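 Note: mouse activin A protein probed at 4.33 µg/mL on printed slides; score merges bound-protein fluorescence near 667 nm with spot signal-to-noise.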 The settings on record: small-molecule microarray binding, higher = more signal.

Sequence of Fibroblast growth factor 10 (Homo sapiens) (O15520 whole entry, looked up): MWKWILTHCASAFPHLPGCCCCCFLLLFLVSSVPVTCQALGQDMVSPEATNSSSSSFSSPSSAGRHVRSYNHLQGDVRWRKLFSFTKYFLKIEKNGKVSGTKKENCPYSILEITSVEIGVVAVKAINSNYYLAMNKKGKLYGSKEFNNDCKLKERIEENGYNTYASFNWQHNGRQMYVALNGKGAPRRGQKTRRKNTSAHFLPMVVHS
Sequence of Neurogenic locus notch homolog protein 3 (Homo sapiens) (Q9UM47 whole entry, looked up): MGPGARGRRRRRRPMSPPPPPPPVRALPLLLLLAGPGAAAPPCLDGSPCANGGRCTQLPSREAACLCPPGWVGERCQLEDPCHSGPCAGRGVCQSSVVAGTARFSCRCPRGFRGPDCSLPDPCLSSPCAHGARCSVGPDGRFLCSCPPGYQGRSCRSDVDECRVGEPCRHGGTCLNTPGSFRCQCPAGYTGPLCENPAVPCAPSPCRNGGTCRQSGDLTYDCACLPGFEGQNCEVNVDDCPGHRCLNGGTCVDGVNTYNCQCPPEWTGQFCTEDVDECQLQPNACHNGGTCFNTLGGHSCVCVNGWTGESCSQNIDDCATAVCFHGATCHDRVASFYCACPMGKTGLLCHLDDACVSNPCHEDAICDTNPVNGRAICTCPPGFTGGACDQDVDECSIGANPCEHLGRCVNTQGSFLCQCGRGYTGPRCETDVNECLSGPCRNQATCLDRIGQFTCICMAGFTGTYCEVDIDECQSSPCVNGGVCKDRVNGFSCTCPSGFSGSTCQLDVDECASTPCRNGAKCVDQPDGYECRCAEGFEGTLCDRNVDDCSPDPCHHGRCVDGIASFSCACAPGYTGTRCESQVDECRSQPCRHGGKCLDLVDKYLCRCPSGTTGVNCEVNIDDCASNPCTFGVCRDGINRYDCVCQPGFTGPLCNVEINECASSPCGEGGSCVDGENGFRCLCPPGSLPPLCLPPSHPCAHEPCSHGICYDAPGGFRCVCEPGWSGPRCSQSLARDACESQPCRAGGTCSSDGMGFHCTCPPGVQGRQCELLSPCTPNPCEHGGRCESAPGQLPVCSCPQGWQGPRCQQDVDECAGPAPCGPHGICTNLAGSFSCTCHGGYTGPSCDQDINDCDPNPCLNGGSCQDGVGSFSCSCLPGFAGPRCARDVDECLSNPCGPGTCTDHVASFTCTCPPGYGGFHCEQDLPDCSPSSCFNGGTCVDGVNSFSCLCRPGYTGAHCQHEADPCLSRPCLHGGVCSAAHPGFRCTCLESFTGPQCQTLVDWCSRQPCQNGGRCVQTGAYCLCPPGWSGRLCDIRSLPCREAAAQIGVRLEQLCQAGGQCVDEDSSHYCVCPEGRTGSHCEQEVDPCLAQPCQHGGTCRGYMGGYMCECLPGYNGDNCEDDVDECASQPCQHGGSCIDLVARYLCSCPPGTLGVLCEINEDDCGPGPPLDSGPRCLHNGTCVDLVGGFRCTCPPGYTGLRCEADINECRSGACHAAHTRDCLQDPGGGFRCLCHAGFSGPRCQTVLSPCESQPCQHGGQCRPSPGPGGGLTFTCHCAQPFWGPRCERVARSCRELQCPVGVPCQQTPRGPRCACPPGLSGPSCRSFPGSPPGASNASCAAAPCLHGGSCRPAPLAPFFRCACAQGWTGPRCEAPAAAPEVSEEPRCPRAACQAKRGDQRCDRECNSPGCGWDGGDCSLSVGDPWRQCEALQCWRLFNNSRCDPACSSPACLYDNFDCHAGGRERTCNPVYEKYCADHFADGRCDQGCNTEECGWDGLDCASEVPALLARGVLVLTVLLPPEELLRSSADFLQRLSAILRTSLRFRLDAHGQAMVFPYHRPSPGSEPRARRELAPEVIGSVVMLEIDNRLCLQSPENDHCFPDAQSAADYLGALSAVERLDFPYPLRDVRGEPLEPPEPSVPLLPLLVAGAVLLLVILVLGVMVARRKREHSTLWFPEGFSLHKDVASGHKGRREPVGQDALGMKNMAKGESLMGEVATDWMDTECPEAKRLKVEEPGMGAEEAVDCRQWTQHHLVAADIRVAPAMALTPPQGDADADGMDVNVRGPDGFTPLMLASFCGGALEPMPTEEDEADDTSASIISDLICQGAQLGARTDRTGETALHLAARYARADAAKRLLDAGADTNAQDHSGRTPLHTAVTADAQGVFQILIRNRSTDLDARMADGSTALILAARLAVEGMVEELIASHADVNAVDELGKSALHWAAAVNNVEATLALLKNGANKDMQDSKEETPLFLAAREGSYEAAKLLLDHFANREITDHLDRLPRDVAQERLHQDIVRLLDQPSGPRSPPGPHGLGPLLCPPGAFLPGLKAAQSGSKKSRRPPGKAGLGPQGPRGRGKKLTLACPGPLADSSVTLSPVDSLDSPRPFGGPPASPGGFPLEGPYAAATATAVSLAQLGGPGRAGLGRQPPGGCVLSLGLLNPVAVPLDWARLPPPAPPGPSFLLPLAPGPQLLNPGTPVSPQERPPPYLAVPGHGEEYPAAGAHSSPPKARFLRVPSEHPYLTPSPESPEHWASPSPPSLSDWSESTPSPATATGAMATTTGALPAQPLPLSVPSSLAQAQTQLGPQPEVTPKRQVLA
Sequence of Torsin-1A-interacting protein 2 (Homo sapiens) (Q8NFQ8 whole entry, looked up): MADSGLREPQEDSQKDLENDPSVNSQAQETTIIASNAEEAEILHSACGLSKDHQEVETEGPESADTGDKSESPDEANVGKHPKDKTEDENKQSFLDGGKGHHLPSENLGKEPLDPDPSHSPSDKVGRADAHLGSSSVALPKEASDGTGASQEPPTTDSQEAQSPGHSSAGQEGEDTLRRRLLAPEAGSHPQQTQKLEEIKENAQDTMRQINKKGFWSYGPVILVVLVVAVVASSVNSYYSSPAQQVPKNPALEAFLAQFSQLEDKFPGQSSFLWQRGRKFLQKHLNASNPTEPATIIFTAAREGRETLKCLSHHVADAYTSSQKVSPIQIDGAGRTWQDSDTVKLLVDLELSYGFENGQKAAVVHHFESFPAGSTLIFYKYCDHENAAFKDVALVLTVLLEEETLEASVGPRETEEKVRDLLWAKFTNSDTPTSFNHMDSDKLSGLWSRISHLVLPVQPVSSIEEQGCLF
Sequence of Dickkopf-related protein 1 (Homo sapiens) (O94907 whole entry, looked up): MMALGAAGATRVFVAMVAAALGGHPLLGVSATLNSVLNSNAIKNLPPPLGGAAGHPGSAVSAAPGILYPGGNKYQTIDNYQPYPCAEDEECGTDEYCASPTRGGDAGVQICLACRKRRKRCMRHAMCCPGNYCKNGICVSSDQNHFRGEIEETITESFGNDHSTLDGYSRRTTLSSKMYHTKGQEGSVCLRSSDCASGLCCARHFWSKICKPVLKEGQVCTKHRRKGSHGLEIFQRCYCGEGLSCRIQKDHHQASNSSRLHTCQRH
Sequence of Epidermal growth factor receptor (Homo sapiens) (P00533 whole entry, looked up): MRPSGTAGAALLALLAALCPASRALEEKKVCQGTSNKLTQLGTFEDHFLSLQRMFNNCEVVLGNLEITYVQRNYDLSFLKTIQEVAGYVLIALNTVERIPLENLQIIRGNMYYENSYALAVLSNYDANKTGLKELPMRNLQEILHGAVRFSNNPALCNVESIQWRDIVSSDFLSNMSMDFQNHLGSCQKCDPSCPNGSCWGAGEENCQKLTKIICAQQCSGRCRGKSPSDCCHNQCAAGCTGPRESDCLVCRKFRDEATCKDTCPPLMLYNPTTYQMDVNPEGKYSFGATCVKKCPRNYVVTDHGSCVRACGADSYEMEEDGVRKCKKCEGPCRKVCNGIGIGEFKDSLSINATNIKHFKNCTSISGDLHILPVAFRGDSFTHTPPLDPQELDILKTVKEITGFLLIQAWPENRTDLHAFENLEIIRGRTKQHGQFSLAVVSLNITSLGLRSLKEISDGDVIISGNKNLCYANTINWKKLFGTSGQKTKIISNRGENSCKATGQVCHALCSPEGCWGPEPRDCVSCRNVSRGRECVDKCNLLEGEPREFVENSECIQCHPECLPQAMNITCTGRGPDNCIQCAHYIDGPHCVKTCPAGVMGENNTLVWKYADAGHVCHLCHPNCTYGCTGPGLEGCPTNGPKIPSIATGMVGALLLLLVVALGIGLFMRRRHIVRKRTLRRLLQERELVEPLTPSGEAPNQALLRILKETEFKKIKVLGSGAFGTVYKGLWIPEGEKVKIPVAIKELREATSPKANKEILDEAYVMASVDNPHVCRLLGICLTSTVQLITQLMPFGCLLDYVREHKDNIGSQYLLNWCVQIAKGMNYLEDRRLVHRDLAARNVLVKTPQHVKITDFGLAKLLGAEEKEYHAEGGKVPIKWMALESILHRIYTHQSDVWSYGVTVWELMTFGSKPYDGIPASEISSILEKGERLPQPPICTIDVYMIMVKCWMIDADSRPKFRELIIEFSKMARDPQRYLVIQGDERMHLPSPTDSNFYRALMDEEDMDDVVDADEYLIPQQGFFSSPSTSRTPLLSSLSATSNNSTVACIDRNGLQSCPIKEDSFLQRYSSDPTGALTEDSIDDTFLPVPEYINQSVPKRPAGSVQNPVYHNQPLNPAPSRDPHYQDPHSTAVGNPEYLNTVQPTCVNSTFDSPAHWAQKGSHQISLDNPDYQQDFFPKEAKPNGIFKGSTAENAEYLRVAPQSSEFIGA
Sequence of Follistatin-related protein 3 (Homo sapiens) (O95633 whole entry, looked up): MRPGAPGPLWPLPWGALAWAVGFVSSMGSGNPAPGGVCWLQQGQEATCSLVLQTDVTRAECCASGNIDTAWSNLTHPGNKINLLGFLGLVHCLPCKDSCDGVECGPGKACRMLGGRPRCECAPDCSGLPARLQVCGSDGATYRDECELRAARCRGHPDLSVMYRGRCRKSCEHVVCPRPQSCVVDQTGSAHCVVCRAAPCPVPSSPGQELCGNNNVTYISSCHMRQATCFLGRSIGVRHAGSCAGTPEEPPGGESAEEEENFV

For `COC(=O)C(CC#Cc1ccc2c(c1)[C@]1(C(=O)N2)[C@H](c2ccc(O)cc2)N2[C@H](c3ccccc3)[C@H](c3ccccc3)OC(=O)[C@H]2[C@@H]1C(=O)N1CCc2cc(OC)c(OC)cc2C1)C(=O)OC`, the composite z-score is 1.54 in assay [1]; 1.59 in assay [5]; -0.109 in assay [7]; 0.958 in assay [8]; 1.05 in assay [9]; 0.232 in assay [10]. Moreover, the composite z-score in assay [11] is 1.38; in assay [12], 0.505; in [13], 0.724; in assay [15], 0.817; in assay [16] it was 1.32; in assay [17], 0.708. In addition, the composite z-score in assay [18] is 1.29; in assay [19], 1.06; in assay [20], -0.0531. For the same molecule, the z-score in assay [2] was 1.39 (inactive); in assay [3], 1.12 (inactive); in assay [4] it was 0.735 (inactive); in assay [6], -0.829 (inactive); in assay [14], -0.541 (inactive).
Regarding `CN1C(=O)[C@]2(CCC(=O)OC(C)(C)C)N=C(c3ccc(OCCCO)cc3)O[C@@H]2c2ccccc21`, the composite z-score in assay [1] is 1.55; in [5], 3.06; in assay [7], 0.0079; in assay [8] it was 1.9; in assay [9], 1.13; in assay [10] it was -0.04. Further, the composite z-score in assay [11] was 1.14; in assay [12], -0.0732; in assay [13], 0.651; in [15] it was 1.38; in [16] it was 1.29; in assay [17], -0.0099. Besides, the composite z-score in assay [18] is 0.659; in [19] it was 0.297; in assay [20], 0.643. The z-score in assay [2] is 0.494 (inactive); in assay [3], -0.243 (inactive); in [4] it was 0.872 (inactive); in assay [6] it was 0.95 (inactive); in [14] it was -0.432 (inactive).
For the molecule `CC(c1ccccc1)C(O)C1C=CC2C(=O)N(c3ccccc3)C(=O)C2N1Nc1ccc(C#N)cc1` (stereo not given), the composite z-score is 1.55 in [1]; 3.88 in assay [5]; 0.123 in assay [7]; 0.562 in assay [8]; 1.04 in [9]; 0.066 in assay [10]. For the same molecule, the composite z-score in assay [11] was 1.27; in assay [12] it was 0.0897; in [13], 0.582; in assay [15] it was 0.975; in assay [16], 1.32; in assay [17] it was 0.702. For the same molecule, the values for the composite z-score in [18], in assay [19] and in assay [20] were 1.48, -0.163 and 0.251, respectively. Besides, the z-score was -2.46 (inactive) in [2]; 1.16 (inactive) in [3]; 37.9 (active) in assay [4]; 0.939 (inactive) in [6]; -0.44 (inactive) in [14].
For the molecule `C=CCNC(=O)[C@H]1[C@@H]2C(=O)O[C@@H](c3ccccc3)[C@@H](c3ccccc3)N2[C@@H](c2ccccc2OCCO)[C@]12C(=O)N(C(=O)OCCOC)c1ccccc12`, the composite z-score in [1] is 1.51; in assay [5] it was 2.78; in assay [7], -0.196; in assay [8], 0.786; in assay [9] it was 1.12; in [10], -0.0828. Besides, the composite z-score in assay [11] worked out at 1.58; in assay [12], 0.125; in assay [13], 0.0274; in [15], 1.08; in assay [16] it was 1.28; in assay [17] it was 0.341. In addition, the results for the composite z-score in assay [18], in [19] and in [20] were 0.616, 0.239 and -0.101, respectively. Besides, the z-score in assay [2] was 1.5 (inactive); in [3], 2.05 (inactive); in assay [4] it was 5.15 (inactive); in assay [6], -0.513 (inactive); in assay [14], -1.24 (inactive).
Regarding `CC(C)C(=C=CC[C@@H](O)c1ccccc1OCCO)C[C@@H](O)c1cc(Cl)cc(Cl)c1O`, the composite z-score in [1] was 1.54; in assay [5] it was 2.7; in [7], -0.108; in [8] it was 1.67; in assay [9], 1.09; in assay [10], 0.0182. Further, the composite z-score in [11] was 0.665; in assay [12], -0.102; in assay [13] it was -0.555; in [15], 1.46; in [16], 1.13; in assay [17], 0.472. In addition, the values for the composite z-score in [18], in [19] and in [20] were 1.16, 0.741 and 0.169, respectively. Besides, the z-score in [2] is -0.0964 (inactive); in assay [3], -1.46 (inactive); in assay [4], -0.443 (inactive); in assay [6], -0.101 (inactive); in [14] it was -1.59 (inactive).
